KB-V1 MDR tox = kills drug-selected multidrug resistant KB-V1 cells. Potency, µM (series often up to 46.1 µM), usual class: cytotoxic. 3.4% of 400,000 active. AID 1347076. KB-V1 MDR cells viability, CellTiter-Glo, 72 h; note: nearly all actives have a fitted effect of over 60% in size
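KB-V1, DMEM (no phenol red) + 10% FBS; cpd pin-transferred, titration series; 72 h, 37 degrees C; CellTiter-Glo, luminescence. Data normalized, curve-fit.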
HT1080NT lethal = kills 2HG-producing HT-1080-NT fibrosarcoma cells | HT-1080-NT fibrosarcoma viability, CellTiter-Glo ATP luminescence, 48 h | Potency, µM (highest dose often 46.1 µM), usual class: cytotoxic | 1.6% of 360,000 active;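 note: NT is the 2HG producing partner of a matched IDH1 knockdown line; nearly all actives have a fitted effect of over 55% in size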
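HT-1080-NT; 750 cells/well; 5% FBS RPMI; 48 h compound, 37 degrees C; CellTiter-Glo luminescence; curve fitting and curve-class assignment.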
TDP1 cell noCPT = qHTS for Inhibitors of human tyrosyl-DNA phosphodiesterase 1 (TDP1): qHTS in cells in absence of CPT; DT40 Tdp1-/- hTDP1 cells, no CPT, ATP luminescence, 48 h; Potency, µM (doses to about 46.2 µM), hits mostly inhibitors; 15% of 420,000 active; AID 686978, 2013; note: nearly all actives have a fitted effect of over 55% in size
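No-CPT arm: Tdp1-/-;hTDP1 DT40 cells (400/well) plus compounds, incubated ≥48 hr at 37 °C. Readout CellTiter-Glo luminescence.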
KB-3-1 tox = kills parental KB-3-1 adenocarcinoma cells. KB-3-1 viability, CellTiter-Glo ATP luminescence, 72 h. Potency, µM (highest dose often 46.1 µM), actives largely listed as cytotoxic. 1.4% of 400,000 active. AID 1347075; note: nearly all actives have a fitted effect of over 60% in size
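72 h, 37 °C compound treatment of KB-3-1 parental cells; CellTiter-Glo added, 10 min, luminescence read. Data corrected against DMSO-only plates and normalized before curve fitting.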
DT40 TDP1 CPT = growth inhibition of DT40 Tdp1-/-;hTDP1 cells with camptothecin (screen for TDP1 inhibitors). chicken DT40 Tdp1-/-;hTDP1 cells + 20 nM CPT, ATP luminescence, 48 h. Potency, µM (doses to about 46.2 µM), hits mostly inhibitors. 12% of 420,000 active; note: nearly all actives have a fitted effect of over 55% in size
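Cell growth measured by CellTiter-Glo luminescence after a minimum 48 h, 37 C compound exposure with 20 nM CPT in Tdp1-knockout DT40 cells stably expressing hTDP1, seeded 400/well; qHTS titration format.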
HT1080 IDH1KD tx = toxicity to HT-1080 IDH1 knockdown cells (counter line) | HT-1080 IDH1 knockdown viability, ATP luminescence, 48 h | Potency, µM (series often up to 46.1 µM), most hits filed as cytotoxic | 2% of 360,000 active
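CellTiter-Glo luminescence after 48 h compound exposure at 37 degrees C of IDH1-knockdown HT-1080 cells in 5% FBS RPMI. %Activity scaled between DMSO wells and cell-free media wells, with curves fitted and assigned curve classes.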
Hits are given with their value; i = inactive; ? = inconclusive; nt = not tested or not shown. Compounds with a hit are over-represented: about 19% of the library has one in this group of screens. Calls come from the whole dose curve; as a rule, active = well fitted curve in the direction sought with a large enough effect; inconclusive = small, poorly fitted or top-dose-only effect, or another doubt; inactive = no such curve, though single readings can be large; an effect the other way counts as inactive or inconclusive.

SMILES	KB-V1 MDR tox	HT1080NT lethal	TDP1 cell noCPT	KB-3-1 tox	DT40 TDP1 CPT	HT1080 IDH1KD tx
O=C(N/N=C/c1ccnc2ccccc12)c1ccccc1O	i	i	11.6µM	i	3.26µM	i
COc1ccccc1C(=O)Nc1ccccc1OCc1cc(=O)n2c(C)csc2n1	i	nt	16µM	i	?	nt
O=C(CCS(=O)(=O)c1ccc(Br)cc1)N1CCN(c2ccc(F)cc2)CC1	i	i	16µM	i	?	i
CC1C(=O)N(Cc2cn(CC3CCCCC3)nn2)CCS(=O)(=O)N1Cc1ccc(-c2ccccc2)cc1 (configuration not stated)	?	?	15µM	?	23µM	?
COc1ccc(C(=O)Nc2cccc(C)c2)cc1	i	i	i	i	i	i
CCOC(=O)c1ccc(N=C2NC(=O)CS2)cc1	i	i	i	i	i	i
O=C(N/N=C/C=C/c1ccco1)/C(=C/c1ccccc1)NC(=O)c1ccccc1	i	i	?	i	?	i
O=C(NCc1ccccc1)C1=C[C@@H](c2csc3ccccc23)C[C@@H](OCc2ccc(CO)cc2)O1	21µM	i	4.6µM	21µM	2.9µM	i
CCc1nc2ccc(C(=O)N(C)C(C)C)cn2c1N(CC)Cc1cccc(Br)c1	i	i	15µM	i	?	i
CCCCC(=O)Nc1ccc(C(=O)Nc2nc(CC(=O)OCC)cs2)cc1	i	i	?	i	22µM	i
CSc1ccccc1OCc1cc(C(=O)NCCCn2nc(C)cc2C)no1	nt	i	21µM	nt	16µM	i
O=C(COc1ccccc1)Nc1cccc(-c2nc3ccccc3[nH]2)c1	?	?	23.1µM	i	?	?
O=C(CSc1nc(=O)n(CCN2CCOCC2)c2c1CCC2)Nc1cccc(Cl)c1	nt	nt	i	nt	i	nt
CCn1c2ccccc2c2cc(CN3CCN(Cc4ccc(OC)c(OC)c4)CC3)ccc21	nt	nt	23.1µM	nt	18.4µM	nt
CS(=O)(=O)N1N=C(c2cccs2)CC1c1ccccc1O (configuration not stated)	i	i	i	i	i	i
O=C(Nc1ccc2c(c1)OCCO2)c1cc(-c2ccccn2)nc2ccc(Br)cc12	i	i	?	i	?	i
CCCCn1cc(S(=O)(=O)c2ccc(OC)cc2)c(=O)c2cc(F)c(F)cc21	i	nt	?	i	18µM	nt
Cc1c(C)c(C)c(S(=O)(=O)Nc2ccc3[nH]c(=O)[nH]c3c2)c(C)c1C	i	i	?	i	?	i
CCOc1cc(/C=N/NC(=O)c2cccnc2)ccc1OC(=O)c1ccco1	i	i	i	i	i	i
O=C(Cn1nnc(-c2ccccc2)n1)Nc1ccccc1N1CCOCC1	?	i	12.6µM	i	?	i
COCCNC(=O)COC(=O)c1cccnc1SC	?	i	i	i	18µM	i
O=C1c2ccccc2-c2nnc(-c3ccc(O)cc3)cc21	i	i	?	i	?	i
O=C(NCCc1nc2ccc(Cl)cc2[nH]1)C1CCC(=O)N(Cc2cccc(F)c2)C1 (configuration not stated)	i	i	i	i	i	i
CC(C)(C)Cc1nnc(NS(=O)(=O)c2ccc([N+](=O)[O-])cc2)s1	i	i	i	i	i	i
NC(=O)CNC(=O)c1ccc(Cl)cc1	i	i	i	i	i	i
SMILES	KB-V1 MDR tox	HT1080NT lethal	TDP1 cell noCPT	KB-3-1 tox	DT40 TDP1 CPT	HT1080 IDH1KD tx
Cc1csc(NC(=O)c2ccccc2)n1	i	i	i	i	i	?
Cc1ccc(N2CCN(C(C(=O)Nc3c(C)cccc3C)c3cc4ccccc4o3)CC2)cc1 (configuration not stated)	?	i	13µM	i	13µM	i
Cc1ccc(Cc2c(C3CCCCC3)nc3ccc(Br)cn23)cc1	i	?	21µM	i	?	?
CCn1c(N2CCN(Cc3ccc([N+](=O)[O-])cc3)CC2)nc2ccccc21	?	i	21µM	i	?	i
CCSc1oc(-c2ccccc2)nc1S(=O)(=O)c1ccccc1	i	i	i	i	i	i
COC(=O)c1c(C)oc2ccc(N(C(=O)Oc3ccccc3)S(=O)(=O)c3ccc(Cl)c([N+](=O)[O-])c3)cc12	?	i	20.6µM	?	?	i
Cc1cc(-c2nn3c(-c4ccccc4)nnc3s2)c2ccccc2n1	1µM	i	18µM	?	?	i
Cc1ccc(CNc2ncnc3[nH]ncc23)o1	i	nt	i	?	i	nt
CCOC(=O)C1CCCN(S(=O)(=O)c2ccc3c(c2)CC(C)N3C(=O)C2CC2)C1 (configuration not stated)	i	i	i	i	18µM	i
CN(C(=O)c1cccc(NC(=O)Cc2cccc([N+](=O)[O-])c2)c1)C1CCC1	i	i	?	i	?	i
CCn1c(-c2ccc(-c3ccccc3)cc2)c[nH]c1=S	?	i	?	?	?	i
COc1ccc(C(c2c(NC(=O)c3ccccc3)sc(C)c2C)N2CCN(CCO)CC2)cc1 (configuration not stated)	i	i	i	i	i	i
C#CCN(C[C@@H]1[C@@H](OC(=O)NC2CCCC2)[C@@H](OC(=O)NC2CCCC2)Cn2c(=O)ccc(=O)n21)S(=O)(=O)c1ccc(C)cc1	i	7.3µM	2.3µM	i	2.6µM	8.2µM
CC(=O)Nc1ccc(NC(=O)C2(C)Cc3c(-c4cccc(C(N)=O)c4)ccnc3O2)cc1 (configuration not stated)	i	?	i	i	i	i
CCCN1CCN(c2cc3c(cc2F)c(=O)c(S(=O)(=O)c2ccc(CC)cc2)cn3CC)CC1	i	nt	21µM	i	?	nt
COc1ccc2[nH]c3nc(SCc4nnc(-c5ccc(C)cc5)o4)nnc3c2c1	?	?	16.4µM	?	25.9µM	?
O=C(CCC(=O)NC1CCCCC1)N/N=C/c1ccncc1	i	i	i	i	i	i
O=C(CN1CCCN(S(=O)(=O)c2ccc(Br)s2)CC1)Nc1ccc(Cl)cc1	i	?	?	?	?	18µM
Cc1c(C(=O)N(Cc2ccc(N(C)C)cc2)Cc2ccco2)oc2cc(Br)ccc12	nt	nt	9.2µM	nt	23µM	nt
CCCC(=O)Nc1ccc(S(=O)(=O)N2CCc3ccccc32)cc1	i	i	?	i	?	i

Bioassay records from PubChem BioAssay.
